Screening data: PubChem BioAssay, several laboratories
PREPL inhibitor – human PREPL enzyme inhibition; Q4J6C6; recombinant PREPL, fluorescence polarization activity-based probe; inhibition, % at 5.96 µM; hit rate 0.68% among 320,000; AID 2751; in the data active = inhibition above about 43%
PP5 inh – PP5 (human) phosphatase inhibition; P53041; purified PP5c, OMFP substrate fluorescence; inhibition, % at 6.7 µM; hit rate 0.18% among 320,000;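 active = inhibition above the campaign's mean inhibition across all tested compounds plus 3 SD, cut at about 9.5% in these data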
Target sequence (P53041 whole entry, looked up): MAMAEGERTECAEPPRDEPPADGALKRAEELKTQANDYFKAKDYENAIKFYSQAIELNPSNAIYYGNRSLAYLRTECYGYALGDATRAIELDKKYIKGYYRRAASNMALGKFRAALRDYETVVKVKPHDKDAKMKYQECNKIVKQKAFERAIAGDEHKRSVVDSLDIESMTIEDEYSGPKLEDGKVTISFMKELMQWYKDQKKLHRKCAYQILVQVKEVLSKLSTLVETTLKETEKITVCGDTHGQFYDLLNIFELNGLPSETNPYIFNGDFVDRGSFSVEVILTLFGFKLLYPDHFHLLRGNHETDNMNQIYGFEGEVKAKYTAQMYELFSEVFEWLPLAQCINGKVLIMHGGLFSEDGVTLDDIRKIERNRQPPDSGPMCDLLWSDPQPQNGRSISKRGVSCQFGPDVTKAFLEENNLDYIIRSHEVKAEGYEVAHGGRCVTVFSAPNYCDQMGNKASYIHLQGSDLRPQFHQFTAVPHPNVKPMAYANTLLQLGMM
ANO1 block – blocks the mouse calcium-activated chloride channel TMEM16A; hit rate 1.2% among 310,000; AID 588511; normalized B-score (activity score, 25-100; higher = stronger inhibition) at 10 µM; HEK293 TMEM16A/YFP iodide influx fluorescence, ionomycin; Q8BHY3;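 active = ratio plate-corrected score three or more library SD toward inhibition, starting fluorescence score within five deviations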;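 note: score derived from kinetic fluorescence span divided by baseline fluorescence per well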
PP1 inh – counter-screen for PP5 inhibitors: inhibitors of human PP1-alpha. purified PP1alpha, OMFP fluorescence. inhibition, % at 6.7 µM. hit rate 0.9% among 320,000. AID 2235;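 active = inhibition above the mean inhibition of all tested compounds plus 3 SD, computed separately for each screening campaign, cut at about 15% in these data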
TMEM16A act – activates or potentiates the mouse TMEM16A chloride channel; HEK293 TMEM16A/YFP-H148Q/I152L, iodide quench fluorescence; active compounds read low; B-score at 10 µM; hit rate 0.3% among 340,000; AID 623877;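 active = fluorescence-ratio B-score plate-corrected deviation score at least 3 library SD below zero, with starting fluorescence score within 5 deviations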;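 note: channel opened by trigger with iodide after compound preincubation; score built on the fluorescence ratio of max minus min over baseline; more negative score means more quench and so TMEM16A activation or potentiation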
DNA FID counter – fluorescent intercalator displacement, NS3 helicase counter-screen; inhibition, % at 7.9 µM; hit rate 0.17% among 290,000; DNA fluorescent intercalator displacement, fluorescence; in the data active = inhibition above about 37%;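 note: higher means more ethidium bromide displaced from hairpin DNA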
PP5 inh confirm – confirmation of human PP5 phosphatase inhibitors | shares compounds with PP5 inh | Purified PP5, fluorogenic phosphatase substrate, fluorescence | inhibition, % at 6.7 µM | hit rate 22% among 460; in the data active = inhibition above about 9.5%
PP1 inh counter – inhibits human PP1 phosphatase in PP5 counter-screen; AID 2355; shares compounds with PP5 inh; PP1 enzyme, fluorescent phosphatase substrate; inhibition, % at 6.7 µM; hit rate 4% among 460; in the data active = inhibition above about 16%
Of the large screens only hits and unclear results are named; the others gave an inactive call (follow-up assays come after a bar, where shown). Only some compounds are listed: those with a hit (about 2.7% of all), similar ones and a draw of the others.

COc1ccc(Br)c(C(=O)Nc2ccc(F)cc2)c1	PP5 inh 16 | PP5 inh confirm inactive | PP1 inh counter inactive
CCOc1ccc(S(=O)(=O)NC(C)(C)C)cc1-c1nc2c(C(C)(C)C)nn(C)c2c(=O)[nH]1	PP5 inh 10, TMEM16A act -14 | PP5 inh confirm inactive | PP1 inh counter inactive
CC(C)c1ccc(C(O)P(=O)(OCc2ccccc2)c2ccc(N(C)C)cc2)cc1 (stereo unspecified)	PP5 inh 9.7 | PP5 inh confirm inactive | PP1 inh counter inactive
COc1ccc(C(=O)C2CCCN(C(=O)c3cccc(N4CCCC4=O)c3)C2)cc1OC (stereo unspecified)	none (no result: PREPL inhibitor, PP5 inh, ANO1 block, PP1 inh)
CCC(C)n1c(SCC(=O)N(CC)c2c(N)n(Cc3ccccc3)c(=O)[nH]c2=O)nc2ccccc2c1=O (stereo unspecified)	none (no result: PREPL inhibitor, PP5 inh, ANO1 block, PP1 inh, DNA FID counter)
Cc1cccc(OCC(=O)N/N=C/c2sc(=O)n(Cc3cccc(C(=O)O)c3)c2Cl)c1	PP5 inh 13 | PP5 inh confirm inactive | PP1 inh counter inactive
COCCCNC(=O)Cn1cnc2sc(C)c(S(=O)(=O)N3CC(C)CC(C)C3)c2c1=O (stereo unspecified)	none
COc1ccc(C(=O)Nc2ccc(OCC(F)(F)C(F)F)c(C(F)(F)F)c2)cc1OC	PP5 inh 12 | PP5 inh confirm 11 | PP1 inh counter inactive
Cc1c(C(=O)OCCOc2ccc(Br)cc2)sc(=S)n1C	none
Cc1nc(-c2ccccn2)nc(SCC(=O)N2CCOCC2)c1Cl	none
CC[C@]12C(=O)N(C)C[C@H]([C@@H]3C(=O)N(C)C(=O)[C@@H]31)N2C(=O)c1ccc(C)cc1	none (no result: PREPL inhibitor, PP5 inh, ANO1 block, PP1 inh, DNA FID counter)
O=C(C1CCN(S(=O)(=O)N2CCOCC2)CC1)N1CCN(c2ccc(F)cc2)CC1	none
CCC(=O)N1CCc2cc(S(=O)(=O)CCC(=O)Nc3ccc(OC)c(OC)c3)ccc21	none
O=C(C[n+]1ccccc1)N/N=C/c1c(F)cccc1Cl	none
COC(=O)CN1C(=O)N/C(=C/c2cc(OC)c(OC)cc2C)C1=O	none
CC(C)(C)NC(=O)Cn1c(SCC(=O)NC2CC2)nc2ccccc21	none
CN(Cc1cccs1)C(=O)CCc1c[nH]c2ccccc12	none
Cc1ccc(-c2cc(C(=O)NCc3cccs3)no2)cc1	PP5 inh 9.9 | PP5 inh confirm inactive | PP1 inh counter inactive
CC(C)(C)NC(=O)c1ccc(NC(=O)c2ccccc2-c2ccccc2C(=O)O)cc1	PP5 inh 10 | PP5 inh confirm inactive | PP1 inh counter inactive
c1ccc(-c2csc(N3CCOCC3)n2)cc1	none
CCOC(=O)C1CCCN(C(=O)CCCn2c(=O)c3cccn3c3cccnc32)C1 (stereo unspecified)	none
COc1ccc(NC(=O)C(CC(C)C)NC(=O)C2CCC(C)CC2)c(OC)c1 (stereo unspecified)	none
O=C(NC1CCCCCC1)C1c2ccccc2C(=O)N1Cc1ccco1 (stereo unspecified)	PP5 inh 11 | PP5 inh confirm inactive | PP1 inh counter inactive
CCC(CC)C(=O)Nc1cccc(C(=O)Nc2ccc(S(=O)(=O)Nc3ccc(C)cc3)cc2)c1	PP5 inh 10 | PP5 inh confirm inactive | PP1 inh counter inactive
Cn1c2ccccc2c(=O)n2c(=O)c3ccccc3cc12	PP5 inh 11 (no result: TMEM16A act) | PP5 inh confirm 29 | PP1 inh counter inactive
COc1cc(NC(=NS(=O)(=O)c2ccccc2)c2ccccc2)ncn1	none (no result: PREPL inhibitor, PP5 inh, ANO1 block, PP1 inh, DNA FID counter)
Cc1ccccc1S(=O)(=O)N(CC(O)CN1C(=O)NC(C)(C)C1=O)c1ccccc1 (stereo unspecified)	PP5 inh 10 | PP5 inh confirm inactive | PP1 inh counter inactive
CN1N=C2c3ccccc3CCCC2C1c1ccc(F)cc1 (stereo unspecified)	none
COc1cccc(-c2cc(C(=O)Nc3cnn(Cc4ccc(F)cc4)c3)no2)c1	PP5 inh 14 | PP5 inh confirm inactive | PP1 inh counter inactive
COc1cccc(NC(=O)Nc2nnc(Cc3ccccc3)s2)c1	none
COC(=O)CCC(=O)OC1(C)C(=O)C2=CN(CCN3CCOCC3)C(c3ccc(OC)cc3)=CC2=C(Br)C1=O (stereo unspecified)	PP5 inh 11 (no result: TMEM16A act, DNA FID counter) | PP5 inh confirm 37 | PP1 inh counter inactive
NS(=O)(=O)c1ccc(NC2=CC(=O)C(=O)c3ccccc32)cc1	PP5 inh 11 | PP5 inh confirm 37 | PP1 inh counter inactive
Cc1ccc(Sc2ccc(N)cn2)cc1	PP5 inh 14 | PP5 inh confirm inactive | PP1 inh counter inactive
CN(C)C(=O)CSc1nc2ccc(C(=O)c3ccccc3)cc2[nH]1	none
Cc1c(NC(=S)N/N=C/c2cc([N+](=O)[O-])ccc2O)c(=O)n(-c2ccccc2)n1C	PP5 inh 12 | PP5 inh confirm inactive | PP1 inh counter inactive
Cc1cccc2c1[nH]c1nc(N/N=C\c3ccco3)nnc12	none (no result: TMEM16A act)
COc1cccc(CN(C)CC(=O)NCc2ccc(F)cc2)c1OC	PP5 inh 12 | PP5 inh confirm inactive | PP1 inh counter inactive
CCC(CC)C(=O)Nc1cccc(C(=O)Nc2ccc(OC)cc2[N+](=O)[O-])c1	PP5 inh 10 | PP5 inh confirm inactive | PP1 inh counter inactive
CC1=C(C(=O)OC(C)C)C2(O)C(=O)c3ccccc3C2(O)N1 (stereo unspecified)	PP5 inh 12 | PP5 inh confirm 16 | PP1 inh counter inactive
CCc1ccccc1NC(=O)C1C2C=CC(O2)C1C(=O)O (stereo unspecified)	PP5 inh 21 | PP5 inh confirm inactive | PP1 inh counter inactive
O=C(/C=C/c1ccccc1O)c1ccccc1	none (no result: PREPL inhibitor, PP5 inh, ANO1 block, PP1 inh, DNA FID counter)
CCn1ncc(Cl)c1C(=O)NC(=S)Nc1ccccc1Br	none
Cc1nn(Cc2ccccc2)c(Cl)c1C(=O)OC(C)C#N (stereo unspecified)	none
Cc1cc(C)c2nc(C)cc(Nc3ccc(C(=O)N4CCOCC4)cc3)c2c1	PP5 inh 11 | PP5 inh confirm inactive | PP1 inh counter inactive
O=[N+]([O-])c1cccnc1N1CCC(c2cc(-c3cccc(C(F)(F)F)c3)n[nH]2)CC1	PP5 inh 10, ANO1 block 100 | PP5 inh confirm inactive | PP1 inh counter inactive
CCOc1ccccc1NC(=O)C1C2C=CC(O2)C1C(=O)O (stereo unspecified)	PP5 inh 30 | PP5 inh confirm inactive | PP1 inh counter inactive
CC1(C(=O)Nc2ccc3c(c2)OCCO3)CC1(Cl)Cl (stereo unspecified)	PP5 inh 19 | PP5 inh confirm inactive | PP1 inh counter inactive
CN1CCN(CCNC(=O)Cn2c(=O)c3cccn3c3ccc(F)cc32)CC1	none
